Results on six compounds are retold here after PubChem BioAssay (Tox21).

“And” between values parts separate entries of the source, which are not always exact repeats. Identical values can stand only once. Records with an inconclusive call do not appear. Some compounds were tested as several samples or in several runs, with calls that do not always agree. The source made the active and inactive calls. Unless noted, calls follow the shape of the dose curve; as a rule, active = well fitted curve in the direction sought with a large enough effect in the repeat runs; inconclusive = weak or mixed curves; inactive = no such curve, though single readings can be large; an effect the other way counts as inactive or inconclusive.

Experiment [1] in a line: Human pregnane X receptor (PXR) small molecule agonists, qHTS cell viability counter screen (AID 1346977). Also: nearly all actives have a fitted effect of over 50% in size. An outline of the steps: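 PXR-Luc HepG2 cells (2,000/well, 5% charcoal-stripped FBS) preincubated 5 hr, then exposed to compounds 24 hr at 37 C. Viability read in the same wells by CellTiter-Fluor fluorescence, reagent added at 23 hr, 1 hr incubation.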
Experiment [2] can be described thus: Caspase-3/7 induction in HepG2 cells by small molecules, qHTS assay (AID 1346978). Also: nearly all actives have a fitted effect of over 15% in size. An outline of the steps:
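Wild-type HepG2 cells, 2,000/well, settled 5 hr at 37 C and 5% CO2, then compound-treated for 17 hr; caspase-3/7 activity read by luminescent Caspase-Glo 3/7 after 30 min at room temperature.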

The nature of experiment [3]: Caspase-3/7 induction in CHO-K1 cells by small molecules, qHTS cell viability counter screen (AID 1346979). Also: nearly all actives have a fitted effect of over 35% in size. Also: potency is read from the fitted curve at half-maximal effect. An outline of the steps: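 Wild-type CHO-K1 cells (1,500/well) treated with compound after 5 h plating; after 16 h at 37C, viability read as CellTiter-Fluor fluorescence following 1 h reagent incubation, in the same wells as the caspase read.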
Experiment [4] is described as follows: Caspase-3/7 induction in CHO-K1 cells by small molecules, qHTS assay (AID 1346980). Also: nearly all actives have a fitted effect of over 15% in size. In outline:
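Wild-type CHO-K1 cells exposed to compounds for 17hr at 37 C, 5% CO2. Caspase-3/7 activity then measured by Caspase-Glo 3/7 luminescence after 30min at room temperature.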

A short description of experiment [5]: Caspase-3/7 induction in HepG2 cells by small molecules, qHTS cell viability counter screen (AID 1346981). Also: series mostly up to about 92 µM; nearly all actives have a fitted effect of over 30% in size. An outline of the steps:
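In this quantitative HTS counter screen, compounds delivered in DMSO were left on unmodified HepG2 cells for 16 hr at 37 C. Viability was then determined fluorometrically with CellTiter-Fluor, in parallel with caspase-3/7 induction in the same wells.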

The target of experiment [6] is Nuclear receptor subfamily 1 group I member 2 (Homo sapiens) (UniProt O75469). Nature of the experiment: Human pregnane X receptor (PXR) small molecule agonists, qHTS assay (AID 1346982). Also: nearly all actives have a fitted effect of over 35% in size. Also: potency is read from the fitted curve at half-maximal effect. In outline:
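Reporter HepG2 cells expressing PXR-Luc are cultured in charcoal-stripped FBS (5%), treated with compounds for 24 hr at 37 C, and assayed by ONE-Glo luminescence after 30 min at room temperature.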

Experiment [7] has as its target Acetylcholinesterase (Homo sapiens) (UniProt P22303). Kind of experiment: Acetylcholinesterase (AChE) small molecule antagonists: colormetric cell-based qHTS assay (AID 1347395; calls by dose curve; also: nearly all actives have a fitted effect of over 30% in size). An outline of the steps: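 SH-SY5Y cells attached overnight, exposed to compound 30 min at 37 C, then given DTNB/acetylthiocholine; after 90 min at 37 C, colorimetric thiocholine read gives cellular AChE activity.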

The target is the same in experiment [8]. Kind of experiment: Acetylcholinesterase (AChE) small molecule antagonists: enzyme-based qHTS assay (AID 1347397; calls by dose curve; also: nearly all actives have a fitted effect of over 55% in size). The conditions noted are these: Potency: AChE enzyme activity inhibition. An outline of the steps:
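In this quantitative HTS, compounds from the Tox21 10K collection were preincubated 30 min at ambient temperature with recombinant human AChE dispensed at 50 mU/mL. Hydrolysis of acetylthiocholine was then followed for 10 min by DTNB colour development.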

For experiment [9] the target is unchanged. Nature of the experiment: Acetylcholinesterase (AChE) small molecule antagonists: fluorescence cell-based qHTS assay (AID 1347398; calls by dose curve; also: nearly all actives have a fitted effect of over 50% in size). The conditions noted are these: Potency: AChE activity. In outline:
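Cells (SH-SY5Y) attached overnight, were dosed with compound or DMSO vehicle for 30 min at 37 C, and then incubated 40 min at room temperature with acetylthiocholine and Thiolite Green; green fluorescence indexed AChE activity.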

The target is the same in experiment [10]. Nature of the experiment: Acetylcholinesterase (AChE) small molecule antagonists: enzyme-based qHTS assay with human liver microsomes (AID 1347399; calls by dose curve; also: nearly all actives have a fitted effect of over 60% in size). As to conditions: Potency: qHTS inhibition. In outline:
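Recombinant human AChE (50 mU/mL in the enzyme mix) and human liver microsomes (0.25 mg/mL final) were preincubated with compound and NADPH (0.25 mg/mL final) for 30 min at 37 C. Acetylthiocholine/DTNB was then added; thiocholine was read colorimetrically after 10 min at room temperature.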

For experiment [11], the target named is Cytochrome P450 2D6 (Homo sapiens) (UniProt P10635). Kind of experiment: Cytochrome P450 Family 2 Subfamily D Member 6 (CYP2D6) small molecule antagonists: luciferase reporter qHTS assay (AID 1671196). Also: nearly all actives have a fitted effect of over 50% in size. Also: potency is read from the fitted curve at half-maximal effect. In outline:
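Test chemicals meet CYP2D6 plus proluciferin substrate (10 min, RT); NADPH regenerating solution then drives turnover for 1 h. Detection reagent halts the reaction; luminescence measured after 20 min.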

Experiment [12] addresses Cytochrome P450 2C19 (Homo sapiens) (UniProt P33261). Nature of the experiment: Cytochrome P450 Family 2 Subfamily C Member 19 (CYP2C19) small molecule antagonists: luciferase reporter qHTS assay (AID 1671197). Also: nearly all actives have a fitted effect of over 65% in size. Also: potency is read from the fitted curve at half-maximal effect. An outline of the steps:
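Luminescent readout of CYP2C19 activity: luciferin product detected 20 min after adding detection reagent. Before that, compound and enzyme-substrate mix preincubated 10 min at room temperature; NADPH-regenerating system started a 1 h, 37C reaction. Ketoconazole as positive control.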

Experiment [13] deals with Cytochrome P450 2C9 (Homo sapiens) (UniProt P11712). Nature of the experiment: Cytochrome P450 Family 2 Subfamily C Member 9 (CYP2C9) small molecule antagonists: luciferase reporter qHTS assay (AID 1671198). Also: nearly all actives have a fitted effect of over 50% in size. Also: potency is read from the fitted curve at half-maximal effect. An outline of the steps:
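P450-Glo proluciferin substrate with CYP2C9 enzyme; 10 min RT preincubation, then NADPH regeneration 1 h at 37C; luciferin detection reagent 20 min RT, luminescence in relative luminescence units.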

Experiment [14] deals with Cytochrome P450 1A2 (Homo sapiens) (UniProt P05177). Nature of the experiment: Cytochrome P450 Family 1 Subfamily A Member 2 (CYP1A2) small molecule antagonists: luciferase reporter qHTS assay (AID 1671199). Also: nearly all actives have a fitted effect of over 50% in size. Also: potency is read from the fitted curve at half-maximal effect. In outline: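 Steps: enzyme-substrate mix dispensed; test compounds and furafylline control pinned in; 10 min room temperature; NADPH regeneration solution added, 1 h; reaction stopped with luciferin detection reagent; luminescence read after 20 min.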

Experiment [15] concerns the target Voltage-gated inwardly rectifying potassium channel KCNH2 (Homo sapiens) (UniProt Q12809). Nature of the experiment: Human Ether-a-go-go-Related Gene (hERG) channel small molecule antagonists: fluorescence cell-based qHTS assay (AID 1671200). In outline: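 hERG-U2OS cells plated overnight at 37 C, loaded with FluxOR II dye 1 h at RT in dark; after 10 min, thallium stimulus added. Fluorescence (480/540 nm) read kinetically for 2 min at 1 s intervals.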

Experiment [16] has as its target Cytochrome P450 3A4 (Homo sapiens) (UniProt P08684). Kind of experiment: Cytochrome P450 Family 3 Subfamily A Member 4 (CYP3A4) small molecule antagonists: luciferase reporter qHTS assay (AID 1671201). In outline: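 P450-Glo CYP3A4 luminescent assay: compounds preincubated 10 min at room temperature with enzyme and proluciferin substrate, NADPH regeneration added, 1 h room-temperature reaction, stopped with luciferin detection reagent; luminescence read after 20 min. Ketoconazole positive control.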

Sequence of Nuclear receptor subfamily 1 group I member 2 (Homo sapiens) (O75469 whole entry, looked up): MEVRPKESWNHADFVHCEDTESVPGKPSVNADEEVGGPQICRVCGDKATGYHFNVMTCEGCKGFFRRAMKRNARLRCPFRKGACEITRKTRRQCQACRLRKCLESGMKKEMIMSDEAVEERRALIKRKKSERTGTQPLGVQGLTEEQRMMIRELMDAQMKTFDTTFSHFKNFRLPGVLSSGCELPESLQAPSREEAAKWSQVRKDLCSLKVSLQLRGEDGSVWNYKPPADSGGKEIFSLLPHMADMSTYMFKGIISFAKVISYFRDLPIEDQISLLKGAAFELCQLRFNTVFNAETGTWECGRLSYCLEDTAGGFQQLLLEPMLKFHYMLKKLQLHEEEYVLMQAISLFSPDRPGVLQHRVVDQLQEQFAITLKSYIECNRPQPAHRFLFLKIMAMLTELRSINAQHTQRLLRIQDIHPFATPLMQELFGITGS
Sequence of Voltage-gated inwardly rectifying potassium channel KCNH2 (Homo sapiens) (Q12809 whole entry, looked up): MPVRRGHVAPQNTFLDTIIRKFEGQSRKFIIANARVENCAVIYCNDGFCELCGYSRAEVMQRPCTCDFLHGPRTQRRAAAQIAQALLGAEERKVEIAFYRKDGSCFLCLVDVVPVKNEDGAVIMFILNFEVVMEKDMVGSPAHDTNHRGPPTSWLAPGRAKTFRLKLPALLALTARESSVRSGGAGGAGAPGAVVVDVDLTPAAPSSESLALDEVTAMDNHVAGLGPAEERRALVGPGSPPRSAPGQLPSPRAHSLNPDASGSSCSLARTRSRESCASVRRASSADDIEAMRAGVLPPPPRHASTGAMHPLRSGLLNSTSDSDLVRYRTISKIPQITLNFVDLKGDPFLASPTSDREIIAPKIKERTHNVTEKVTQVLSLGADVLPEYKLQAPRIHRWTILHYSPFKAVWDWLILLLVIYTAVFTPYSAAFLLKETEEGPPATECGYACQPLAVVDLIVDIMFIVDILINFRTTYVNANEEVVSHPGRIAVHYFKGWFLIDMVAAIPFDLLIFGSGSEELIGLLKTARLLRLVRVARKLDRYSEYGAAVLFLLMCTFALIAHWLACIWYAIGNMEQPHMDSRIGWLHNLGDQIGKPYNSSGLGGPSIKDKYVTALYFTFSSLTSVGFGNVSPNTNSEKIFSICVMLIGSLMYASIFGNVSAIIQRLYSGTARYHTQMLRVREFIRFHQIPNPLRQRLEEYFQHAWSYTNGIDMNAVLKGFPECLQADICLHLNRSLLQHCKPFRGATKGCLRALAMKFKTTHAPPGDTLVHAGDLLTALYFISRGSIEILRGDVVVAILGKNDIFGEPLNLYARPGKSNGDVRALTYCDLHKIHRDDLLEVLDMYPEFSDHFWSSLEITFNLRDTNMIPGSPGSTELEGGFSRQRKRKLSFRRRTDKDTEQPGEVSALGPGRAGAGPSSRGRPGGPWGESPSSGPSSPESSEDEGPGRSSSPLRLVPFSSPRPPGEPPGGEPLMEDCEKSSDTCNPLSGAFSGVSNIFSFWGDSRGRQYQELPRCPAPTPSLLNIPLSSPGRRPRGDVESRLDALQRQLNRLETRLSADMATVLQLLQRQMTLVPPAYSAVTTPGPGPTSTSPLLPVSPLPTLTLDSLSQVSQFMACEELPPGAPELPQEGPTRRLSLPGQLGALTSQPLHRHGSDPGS
Sequence of Cytochrome P450 1A2 (Homo sapiens) (P05177 whole entry, looked up): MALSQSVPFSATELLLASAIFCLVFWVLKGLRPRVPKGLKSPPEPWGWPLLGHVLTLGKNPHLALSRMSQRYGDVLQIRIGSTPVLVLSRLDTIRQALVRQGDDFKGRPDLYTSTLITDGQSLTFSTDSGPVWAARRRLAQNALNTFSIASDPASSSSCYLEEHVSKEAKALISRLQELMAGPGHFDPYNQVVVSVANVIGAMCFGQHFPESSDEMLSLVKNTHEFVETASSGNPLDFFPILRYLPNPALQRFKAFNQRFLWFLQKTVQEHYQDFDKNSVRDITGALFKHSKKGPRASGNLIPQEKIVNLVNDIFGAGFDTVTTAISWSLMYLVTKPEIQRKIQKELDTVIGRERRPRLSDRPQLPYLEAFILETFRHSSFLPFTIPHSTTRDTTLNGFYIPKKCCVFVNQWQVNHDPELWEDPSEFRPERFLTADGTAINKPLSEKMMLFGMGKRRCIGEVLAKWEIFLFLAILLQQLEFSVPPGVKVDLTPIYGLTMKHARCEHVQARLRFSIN
Sequence of Cytochrome P450 2C9 (Homo sapiens) (P11712 whole entry, looked up): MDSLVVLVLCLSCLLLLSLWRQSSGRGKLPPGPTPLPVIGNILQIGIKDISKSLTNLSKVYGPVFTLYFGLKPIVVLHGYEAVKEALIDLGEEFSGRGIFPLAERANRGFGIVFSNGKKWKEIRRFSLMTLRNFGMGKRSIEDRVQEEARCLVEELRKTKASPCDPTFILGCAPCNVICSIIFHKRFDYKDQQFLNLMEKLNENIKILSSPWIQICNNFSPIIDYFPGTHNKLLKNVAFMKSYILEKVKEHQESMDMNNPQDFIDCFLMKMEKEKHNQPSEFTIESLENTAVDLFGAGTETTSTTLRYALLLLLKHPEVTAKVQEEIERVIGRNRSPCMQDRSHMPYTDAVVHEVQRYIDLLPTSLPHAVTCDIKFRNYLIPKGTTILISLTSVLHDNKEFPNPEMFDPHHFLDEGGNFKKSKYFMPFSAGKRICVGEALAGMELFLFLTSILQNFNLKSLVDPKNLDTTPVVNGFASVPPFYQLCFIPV
Sequence of Cytochrome P450 2D6 (Homo sapiens) (P10635 whole entry, looked up): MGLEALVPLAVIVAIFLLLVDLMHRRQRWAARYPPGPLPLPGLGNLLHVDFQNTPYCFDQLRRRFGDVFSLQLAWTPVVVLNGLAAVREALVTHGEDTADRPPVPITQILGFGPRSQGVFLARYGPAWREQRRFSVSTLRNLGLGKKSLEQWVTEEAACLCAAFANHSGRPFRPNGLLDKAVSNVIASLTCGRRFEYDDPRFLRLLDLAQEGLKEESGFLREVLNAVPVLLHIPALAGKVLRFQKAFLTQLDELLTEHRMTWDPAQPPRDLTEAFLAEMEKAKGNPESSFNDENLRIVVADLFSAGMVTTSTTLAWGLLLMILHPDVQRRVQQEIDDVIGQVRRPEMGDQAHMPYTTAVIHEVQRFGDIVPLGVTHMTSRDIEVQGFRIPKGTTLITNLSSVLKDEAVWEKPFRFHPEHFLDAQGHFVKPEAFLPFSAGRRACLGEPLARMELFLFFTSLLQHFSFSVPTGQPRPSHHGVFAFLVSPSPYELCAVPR
Sequence of Cytochrome P450 3A4 (Homo sapiens) (P08684 whole entry, looked up): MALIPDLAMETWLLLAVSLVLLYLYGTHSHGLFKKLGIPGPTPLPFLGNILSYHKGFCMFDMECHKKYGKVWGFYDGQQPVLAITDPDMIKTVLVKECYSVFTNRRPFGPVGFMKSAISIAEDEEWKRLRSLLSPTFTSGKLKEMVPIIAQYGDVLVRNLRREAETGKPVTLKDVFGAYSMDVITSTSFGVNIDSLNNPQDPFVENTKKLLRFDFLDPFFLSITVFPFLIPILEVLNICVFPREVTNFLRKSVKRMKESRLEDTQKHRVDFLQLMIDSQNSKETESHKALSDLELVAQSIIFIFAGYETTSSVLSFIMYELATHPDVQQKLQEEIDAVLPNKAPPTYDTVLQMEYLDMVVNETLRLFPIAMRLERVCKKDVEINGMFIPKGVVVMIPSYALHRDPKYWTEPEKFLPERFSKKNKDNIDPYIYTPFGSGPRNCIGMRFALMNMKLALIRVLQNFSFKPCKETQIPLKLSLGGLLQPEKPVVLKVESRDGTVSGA
Sequence of Cytochrome P450 2C19 (Homo sapiens) (P33261 whole entry, looked up): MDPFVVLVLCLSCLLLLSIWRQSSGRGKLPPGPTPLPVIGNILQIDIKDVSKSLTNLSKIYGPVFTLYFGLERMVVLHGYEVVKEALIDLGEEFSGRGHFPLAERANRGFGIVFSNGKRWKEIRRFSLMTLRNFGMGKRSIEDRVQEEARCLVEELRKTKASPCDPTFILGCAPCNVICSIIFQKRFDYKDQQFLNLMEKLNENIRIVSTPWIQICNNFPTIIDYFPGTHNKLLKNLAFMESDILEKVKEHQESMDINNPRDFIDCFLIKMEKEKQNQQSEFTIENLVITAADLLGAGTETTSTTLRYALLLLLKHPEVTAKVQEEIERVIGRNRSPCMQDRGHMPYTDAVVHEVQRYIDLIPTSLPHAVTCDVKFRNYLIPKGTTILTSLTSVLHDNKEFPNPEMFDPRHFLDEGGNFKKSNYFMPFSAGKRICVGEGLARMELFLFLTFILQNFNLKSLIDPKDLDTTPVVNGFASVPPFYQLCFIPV
Sequence of Acetylcholinesterase (Homo sapiens) (P22303 whole entry, looked up): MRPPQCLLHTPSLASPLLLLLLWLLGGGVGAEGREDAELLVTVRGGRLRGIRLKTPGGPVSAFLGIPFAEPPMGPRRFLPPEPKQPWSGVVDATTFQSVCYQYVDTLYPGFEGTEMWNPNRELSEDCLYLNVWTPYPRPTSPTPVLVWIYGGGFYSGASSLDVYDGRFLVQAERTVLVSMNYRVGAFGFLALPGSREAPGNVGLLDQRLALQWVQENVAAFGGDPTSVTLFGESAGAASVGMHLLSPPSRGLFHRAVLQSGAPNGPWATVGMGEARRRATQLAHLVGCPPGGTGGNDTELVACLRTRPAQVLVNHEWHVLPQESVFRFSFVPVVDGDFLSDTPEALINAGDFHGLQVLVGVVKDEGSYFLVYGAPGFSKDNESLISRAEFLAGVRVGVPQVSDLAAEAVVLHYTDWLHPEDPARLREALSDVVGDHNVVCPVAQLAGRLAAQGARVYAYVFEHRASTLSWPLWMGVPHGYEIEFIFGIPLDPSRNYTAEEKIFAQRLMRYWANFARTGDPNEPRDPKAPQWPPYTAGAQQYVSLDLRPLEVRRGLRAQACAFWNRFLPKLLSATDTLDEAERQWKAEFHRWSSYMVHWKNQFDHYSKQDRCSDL

Consider `CS(=O)(=O)NC(=O)c1cc(Oc2ccc(C(F)(F)F)cc2Cl)ccc1[N+](=O)[O-]`, for which the Potency entry in [1], in experiment [2], in experiment [3], in experiment [4], in experiment [5] and in experiment [7] was “inactive” in each case. Further, the Potency result in [8], in experiment [9], in experiment [10], in experiment [11], in [14] and in [15] was “inactive” each time. The Potency entry in experiment [16] was “inactive”. For the same compound, the Potency in experiment [6] was 26.4 µM (active) and 7.7 µM (active); in [12] it was “inactive and 79.6 µM (active)”; in experiment [13], 19.3 µM (active) and 17.8 µM (active).

With `Clc1ccccc1-c1nnc(-c2ccccc2Cl)nn1`, the Potency entry in experiment [1], in experiment [2], in experiment [4], in [5], in [7] and in experiment [8] was “inactive” in each case. The Potency entry in [9], in experiment [10], in [11], in experiment [13], in experiment [15] and in experiment [16] was “inactive” each time. Moreover, the Potency in experiment [3] was 54 µM (active) and inactive; in [6], 54 µM (active) and inactive; in [12] it was 31.4 µM (active) and 6.31 µM (active); in [14], 5.59 µM (active) and 7.08 µM (active).

Consider `O=C(O)c1nn(Cc2ccc(Cl)cc2Cl)c2ccccc12`, for which the Potency entry in [1], in experiment [2], in experiment [3], in [4], in [5] and in experiment [7] was “inactive” each time. Further, the Potency entry in experiment [8], in experiment [9], in experiment [10], in experiment [12], in [14] and in experiment [15] was “inactive” in each case. Moreover, the Potency entry in experiment [16] was “inactive”. Moreover, the Potency in [6] is 60.7 µM (active) and inactive; in [11], 62.8 µM (active) and inactive; in experiment [13] it was 70.5 µM (active) and inactive.

With `CCCCOCCOC(C)=O`, the Potency entry in experiment [1], in [2], in experiment [3], in [4], in experiment [5] and in [6] was “inactive” each time. The Potency result in experiment [7], in experiment [8], in [9], in [10], in experiment [11] and in experiment [13] was “inactive” each time. Besides, the Potency entry in experiment [14], in [15] and in experiment [16] was “inactive” in each case. For the same compound, in experiment [12], the Potency is 77.6 µM (active) and inactive.

On to `CNC(=O)CSP(=S)(OC)OC`, for which the Potency entry in experiment [1], in experiment [2], in [4], in experiment [5], in [7] and in experiment [8] was “inactive” each time. Further, the Potency entry in experiment [9], in experiment [10] and in [15] was “inactive” throughout. The Potency in experiment [3] is 14.1 µM (active) and inactive; in experiment [6], 62.8 µM (active) and inactive; in [11], “inactive and 35.5 µM (active)”; in experiment [12], 10.3 µM (active) and 20 µM (active); in [13] it was 36.6 µM (active) and 20 µM (active).

For `Clc1cccc(Cl)c1`, the Potency entry in experiment [1], in experiment [2], in experiment [3], in experiment [4], in experiment [5] and in experiment [6] was “inactive” in each case. Also, the Potency entry in experiment [7], in experiment [8], in experiment [9], in [10], in experiment [11] and in [13] was “inactive” in each case. The Potency entry in experiment [15] and in [16] was “inactive” throughout. In addition, in experiment [12], the Potency is 62.8 µM (active) and inactive.
